From PubChem BioAssay (NCATS)
Results filed as inconclusive are left out. Activity calls are given as the source filed them. Unless noted, calls come from the whole dose curve; as a rule, active = well fitted curve in the direction sought with a large enough effect; inconclusive = small, poorly fitted or top-dose-only effect, or another doubt; inactive = no such curve, though single readings can be large; an effect the other way counts as inactive or inconclusive.

Assays:
[1] = Cell Viability - BJ (AID 421; calls by dose curve;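 note: potency is the fitted concentration of half-maximal effect; cells exposed to compound for 40 hours at 37 °C before readout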); conditions: BJ fibroblast viability, qHTS
Summary of the method: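 Cytotoxicity as drop in intracellular ATP (CellTiter-Glo, 20 min RT) after 40 hr compound exposure of BJ fibroblasts at 37 °C. Titrations scaled between DMSO and 100 uM tamoxifen, Hill-fitted for AC50.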

[2] = Cell Viability - Jurkat (AID 426;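 active = dose-dependent loss of cell ATP signal giving a full or clear fitted curve, ranked by lower potency value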;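 note: potency is the fitted concentration of half-maximal effect; cells exposed to compound for 40 hours at 37 °C before ATP read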); conditions: qHTS
Summary of the method: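 Luminescent ATP read-out (CellTiter-Glo, 20 min at room temperature) after 40 hr compound exposure at 37 °C of Jurkat E6-1 cells, 5000/well. Decreased ATP taken as cytotoxicity; AC50 from standard Hill equation.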

[3] = Cell Viability - Hek293 (AID 427;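 active = compounds whose dose-response curve shows a full or clear partial loss of cell viability, called from curve shape rather than a numeric limit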;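 note: potency is the fitted concentration of half-maximal effect; cells exposed to compound for 40 hours at 37 °C before reading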); conditions: qHTS
Summary of the method: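 Luminescent ATP content (CellTiter-Glo, 20 min at room temperature) was measured after a 40 hr, 37 °C compound exposure of HEK293 cells. AC50 values came from Hill-equation fits of qHTS concentration-response data normalized to DMSO and 100 uM tamoxifen.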

[4] = Cell Viability - HepG2 (AID 433; calls by dose curve;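 note: potency is the fitted concentration of half-maximal effect; cells exposed to compound for 40 hours; potency for ATP loss meaning cytotoxicity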); conditions: qHTS
Summary of the method: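 ATP luminescence (CellTiter-Glo) after 40 h compound exposure, 37 °C, HepG2, 1500 cells/well, complete medium. Normalized: DMSO = basal, 100 uM tamoxifen = 100% inhibition. AC50 via standard Hill equation.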

[5] = Cell Viability - MRC5 (AID 434; calls by dose curve;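 note: potency is the fitted concentration of half-maximal effect; cells exposed to compound for 40 hours at 37 °C; potency reflects cytotoxicity seen as loss of intracellular ATP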); conditions: MRC5 lung fibroblast viability, qHTS
Summary of the method: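 ATP luminescence read-out (CellTiter-Glo, 20 min RT) after 40 hr, 37 °C compound exposure of 1500 MRC5 cells/well. Data normalized to DMSO (basal) and 100 uM tamoxifen (100% inhibition); AC50 from standard Hill equation.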

[6] = Cell Viability - SK-N-SH (AID 435; calls by dose curve; note: potency is the fitted concentration of half-maximal effect); conditions: SK-N-SH neuroblastoma cell viability qHTS
Summary of the method: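 CellTiter-Glo ATP luminescence, 20 min RT read; cells pre-plated 5 hr, compound 40 hr at 37 °C, 1500 cells/well, complete medium. Normalized DMSO = 0, 100 uM tamoxifen = 100% inhibition; Hill-fit AC50.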

[7] = biological target: Mitogen-activated protein kinase 10 (Mus musculus) (UniProt Q61831); test: JNK3 AlphaScreen Assay (AID 530; active = well fitted curve in either direction with a large enough effect, not every such curve was filed as active;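 note: kinase came from lysate of stimulated human HepG2 cells; signal reports phosphorylation of biotinylated GST-cJun 1-79 at Ser73 with 10 µM ATP; % is set by controls: 0 for no effect and ±100 for the full control effect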); conditions: JNK3 lysate, c-Jun phosphorylation; series mostly up to 57.1 µM
Summary of the method: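 HepG2 lysate (IL-1b/TNFa pre-activated) + biotin-GST-cJun 1-79 + anti-pSer73 cJun; cpd titration, 15 min RT; ATP 10 uM start; Tris pH 7.6, MgCl2, DTT, vanadate; beads in EDTA buffer; AlphaScreen.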

[8] = Cell Viability - N2a (AID 540); conditions: N2a mouse neuroblastoma cell viability; activity change, negative = cytotoxicity: at 92.2 µM (top of the series);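 note: plate controls were DMSO alone for no effect and tamoxifen control for full effect; nearly all actives have a fitted effect of over 45% in size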
Summary of the method: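 N2a mouse neuroblastoma, 1500 cells/well, 5 hr settle; compound 40 hr, 37 °C; CellTiter-Glo 20 min RT; luminescence; Hill-fit AC50.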

[9] = Cell Viability - NIH 3T3 (AID 541); conditions: NIH 3T3 cell viability, qHTS; activity change, negative = cytotoxicity: at 92.2 µM (top of the series);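 note: cells exposed to compound for 40 hours; plate controls were DMSO alone for no effect and tamoxifen positive control for full effect; nearly all actives have a fitted effect of over 25% in size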
Summary of the method: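 qHTS format; 40 hr compound exposure, 37 °C; CellTiter-Glo luminescence (cellular ATP) read-out after 20 min at RT. Decrease in ATP = cytotoxicity; AC50 from standard Hill fit.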

[10] = Cell Viability - HUV-EC-C (AID 542); conditions: HUV-EC-C endothelial cell viability, qHTS; series mostly up to 92.2 µM;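 note: cells exposed to compound for 40 hours; % is set by controls: 0 for no effect and ±100 for the full control effect; nearly all actives have a fitted effect of over 35% in size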
Summary of the method: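 Luminescent ATP read-out (CellTiter-Glo, 20 min room temperature) after 40 hr compound treatment of HUV-EC-C cells at 37 °C. Concentration-response data fitted with the standard Hill equation to give AC50; tamoxifen and doxorubicin served as positive controls.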

[11] = Cell Viability - H-4-II-E (AID 543); conditions: H-4-II-E rat hepatoma viability; series mostly up to 92.2 µM;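 note: cells exposed to compound for 40 hours; % is set by controls: 0 for no effect and ±100 for the full control effect; nearly all actives have a fitted effect of over 35% in size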
Summary of the method: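 qHTS, rat hepatoma H-4-II-E, 1500 cells/well; 40 hr compound exposure, 37 °C; CellTiter-Glo ATP luminescence after 20 min RT; AC50 by standard Hill fit.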

[12] = Cell Viability - SH-SY5Y (AID 544); conditions: SH-SY5Y neuroblastoma cell viability; viability change, negative = cytotoxic: at 92.2 µM (top of the series);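 note: cells exposed to compound for 40 hours; nearly all actives have a fitted effect of over 55% in size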
Summary of the method: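 SH-SY5Y, 1500 cells/well, 5 hr pre-incubation 37 °C; cpd 40 hr 37 °C; CellTiter-Glo 20 min RT; luminescence (ATP) read. qHTS concentration-response, Hill fit → AC50. Tamoxifen, doxorubicin as positive controls.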

[13] = Cell Viability - Renal Proximal Tubule (AID 545); conditions: renal proximal tubule cells viability, primary cells of rat origin; series mostly up to 91.7 µM;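 note: cells exposed to compound for 40 hours; nearly all actives have a fitted effect of over 40% in size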
Summary of the method: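 Rat kidney proximal tubule cells, freshly isolated; 1000 cells/well, 5 hr settle, compound 40 hr 37 °C. CellTiter-Glo 20 min RT, luminescence read. AC50 by standard Hill fit.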

[14] = Cell Viability - Mesenchymal (AID 546); conditions: mesenchymal cells viability, qHTS; series mostly up to 91.7 µM;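 note: cells exposed to compound for 40 hours before reading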
Summary of the method: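 Human renal mesenchymal cells (glomerulus-derived), 1000 cells/well, 5 hr 37 °C pre-incubation; compound 40 hr, 37 °C; CellTiter-Glo, 20 min RT; luminescence; AC50 via Hill equation.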

[15] = Cellular Toxicity (caspase-3) HepG2 (AID 654); conditions: HepG2 caspase-3 activation, luminescence; series mostly up to 92.2 µM;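 note: cells exposed to compound for 16 hours before reading; 0% = DMSO alone and 100% = caspase signal from 100 µM tamoxifen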
Summary of the method: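 Luminescent Caspase-Glo 3/7 readout after 16 hr compound exposure of human hepatocellular carcinoma HepG2 cells at 37 °C; qHTS concentration-response, normalized DMSO = 0%, 100 uM tamoxifen = 100%; AC50 by standard Hill equation.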

[16] = Cellular Toxicity (caspase-3) HUV-EC-C (AID 656); conditions: HUV-EC-C cells, caspase-3 activation (apoptosis), vehicle = 0, 100 µM tamoxifen = 100%; series mostly up to 92.2 µM
Summary of the method: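 Luminescent caspase-3/7 activation (aminoluciferin substrate cleavage) in HUV-EC-C cells after 16 hr compound exposure, 37°C. Signal normalized to DMSO basal and 100 uM tamoxifen as 100%; AC50 from concentration-response fitted with the Hill equation.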

[17] = Cellular Toxicity (caspase-3) SHSY5Y (AID 657); conditions: SH-SY5Y caspase-3 activation, DMSO zero, 10 µM staurosporine = 100%; series mostly up to 91.7 µM;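 note: cells exposed to compound for 16 hours at 37 °C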
Summary of the method: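 Luminescent caspase-3/7 readout (aminoluciferin release) in SH-SY5Y cells after 16 h compound exposure in complete medium. Activity scaled between DMSO basal and 10 uM staurosporine as 100%; concentration-response fitted to Hill equation for AC50.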

[18] = Cellular Toxicity (caspase-3) Jurkat (AID 655); conditions: Jurkat caspase-3 activation, luminescence; caspase-3 activation: at 92.2 µM (top of the series), DMSO = 0%, tamoxifen = 100%;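 note: cells exposed to compound for 16 h at 37 °C before reading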
Summary of the method: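 Luminescent caspase-3/7 readout (aminoluciferin substrate cleavage) in human T-cell leukemia Jurkat cells after 16 hr compound exposure. Concentration-response normalized to DMSO and 100 uM tamoxifen; AC50 by standard Hill equation.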

[19] = Cellular Toxicity (caspase-3) BJ (AID 658); conditions: BJ fibroblasts, luminescence, normalized: DMSO 0%, staurosporine 100%; series mostly up to 91.7 µM;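 note: cells exposed to compound for 16 hours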
Summary of the method: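 qHTS, BJ fibroblasts, 1000 cells/well; 5 hr preincubation, 16 hr compound, 37 °C; Caspase-Glo 3/7 reagent, 1 hr RT; luminescence. DMSO = 0%, 10 uM staurosporine = 100%. Hill-equation AC50.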

[20] = Cellular Toxicity (caspase-3) MRC-5 (AID 659); conditions: MRC-5 cells, luminescence, normalized: DMSO 0%, 10 µM staurosporine 100%; series mostly up to 91.7 µM;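 note: cells exposed to compound for 16 h at 37 °C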
Summary of the method: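 MRC-5 fibroblasts, 1500/well; 16 h cpd, 37 °C; Caspase-Glo 3/7, 1 h RT; lumi read. Norm: DMSO = 0%, 10 uM staurosporine = 100%. Hill-fit AC50 from qHTS conc-response.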

O=[N+]([O-])c1cccc(C(F)(F)F)c1
inactive: Potency [1] > 92 µM | Potency [2] > 92 µM | Potency [3] > 92 µM | Potency [4] > 92 µM | Potency [5] > 92 µM | Potency [6] > 92 µM | outcome [7] | activity change, negative = cytotoxicity [8] 4.54% | Potency [9] | Potency [10] | Potency [11] | Potency [12] | Potency [13] | Potency [14] | Potency [15] | outcome [16] | outcome [17]

CC(=O)c1cccc([N+](=O)[O-])c1
inactive: Potency [1] > 92 µM | Potency [2] > 92 µM | Potency [3] > 92 µM | Potency [4] > 92 µM | Potency [5] > 92 µM | Potency [6] > 92 µM | outcome [7] | activity change, negative = cytotoxicity [8] 0.298% | Potency [9] | Potency [10] | Potency [11] | Potency [12] | Potency [13] | Potency [14] | caspase-3 activation [18] -0.656% | outcome [16] | outcome [17] | outcome [19] | outcome [20]

CCCCC(CC)C(=O)O (centres undefined)
inactive: Potency [1] > 92 µM | Potency [2] > 92 µM | Potency [3] > 92 µM | Potency [4] > 92 µM | Potency [5] > 92 µM | Potency [6] > 92 µM | outcome [7] | activity change, negative = cytotoxicity [8] 4.15% | Potency [9] | Potency [10] | Potency [11] | Potency [12] | Potency [13] | Potency [14] | Potency [15] | caspase-3 activation [18] 1.13% | outcome [16] | outcome [17] | outcome [20]

O=Cc1ccc(CO)o1
inactive: Potency [1] > 92 µM | Potency [2] > 92 µM | Potency [3] > 92 µM | Potency [4] > 92 µM | Potency [5] > 92 µM | Potency [6] > 92 µM | outcome [7] | activity change, negative = cytotoxicity [8] 1.46% | Potency [9] | Potency [10] | Potency [11] | Potency [12] | Potency [13] | Potency [14] | Potency [15] | outcome [16] | outcome [17] | outcome [19] | outcome [20]

CCOc1ccccc1N
inactive: Potency [1] > 92 µM | Potency [2] > 92 µM | Potency [3] > 92 µM | Potency [4] > 92 µM | Potency [5] > 92 µM | Potency [6] > 92 µM | outcome [7] | activity change, negative = cytotoxicity [8] 1.87% | Potency [9] | Potency [10] | Potency [11] | Potency [12] | Potency [13] | Potency [14] | Potency [15] | caspase-3 activation [18] 0.926% | outcome [16] | outcome [17] | outcome [19] | outcome [20]

CCOCCOCC
inactive: Potency [1] > 92 µM | Potency [2] > 92 µM | Potency [3] > 92 µM | Potency [4] > 92 µM | Potency [5] > 92 µM | Potency [6] > 92 µM | outcome [7] | activity change, negative = cytotoxicity [8] -1.44% | Potency [9] | Potency [10] | Potency [11] | Potency [12] | Potency [13] | Potency [14] | Potency [15] | outcome [16] | outcome [17] | outcome [19]

CNC(=O)N(c1ccccc1)c1ccccc1
inactive: Potency [1] > 92 µM | Potency [2] > 92 µM | Potency [3] > 92 µM | Potency [4] > 92 µM | Potency [5] > 92 µM | Potency [6] > 92 µM | outcome [7] | activity change, negative = cytotoxicity [8] -1.02% | Potency [9] | Potency [10] | Potency [11] | Potency [12] | Potency [13] | Potency [14] | Potency [15] | caspase-3 activation [18] 1.82% | outcome [16] | outcome [17] | outcome [19] | outcome [20]

O=C(O[C@@H](C(=O)O)[C@@H](OC(=O)c1ccccc1)C(=O)O)c1ccccc1
inactive: Potency [1] > 92 µM | Potency [2] > 92 µM | Potency [3] > 92 µM | Potency [4] > 92 µM | Potency [5] > 92 µM | Potency [6] > 92 µM | outcome [7] | activity change, negative = cytotoxicity [8] 4.68% | Potency [9] | Potency [10] | Potency [11] | Potency [12] | Potency [13] | Potency [14] | caspase-3 activation [18] 1.56% | outcome [16] | outcome [17] | outcome [20]

CC(C)CCOC(=O)/C=C/c1ccccc1
inactive: Potency [1] > 92 µM | Potency [2] > 92 µM | Potency [3] > 92 µM | Potency [4] > 92 µM | Potency [5] > 92 µM | Potency [6] > 92 µM | outcome [7] | activity change, negative = cytotoxicity [8] 1.5% | Potency [9] | Potency [10] | Potency [11] | Potency [12] | Potency [13] | Potency [14] | caspase-3 activation [18] 0.824% | outcome [16] | outcome [17] | outcome [19] | outcome [20]
